According to PubChem BioAssay AID588358 (NMMLSC, 2011):
About 1,500 (0.48%) of roughly 310,000 compounds were called active. For the sample, actives were picked, then their nearest neighbours and some compounds at random. Unmarked numbers belong to inactive results.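 How the source made its calls: active means binding more than 3 SD below its plate's average and above zero; inconclusive means below that plate limit but binding exactly zero; inactive means the rest.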

What follows are molecules tested against Desmoglein-3 (Homo sapiens) (UniProt P32926) (assay: inhibitors of pemphigus antibody binding to DSG3, primary screen, biochemical, bead-based, flow cytometry, scFv-GFP (AID 588358;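 further: hits lower antibody fragment binding to DSG3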)). Conditions: DSG3-coupled beads, scFv-anti-DSG3-GFP binding, at 10 µM, active compounds read low.
Sequence of Desmoglein-3 (Homo sapiens) (P32926 whole entry, looked up, the tested form may be a part): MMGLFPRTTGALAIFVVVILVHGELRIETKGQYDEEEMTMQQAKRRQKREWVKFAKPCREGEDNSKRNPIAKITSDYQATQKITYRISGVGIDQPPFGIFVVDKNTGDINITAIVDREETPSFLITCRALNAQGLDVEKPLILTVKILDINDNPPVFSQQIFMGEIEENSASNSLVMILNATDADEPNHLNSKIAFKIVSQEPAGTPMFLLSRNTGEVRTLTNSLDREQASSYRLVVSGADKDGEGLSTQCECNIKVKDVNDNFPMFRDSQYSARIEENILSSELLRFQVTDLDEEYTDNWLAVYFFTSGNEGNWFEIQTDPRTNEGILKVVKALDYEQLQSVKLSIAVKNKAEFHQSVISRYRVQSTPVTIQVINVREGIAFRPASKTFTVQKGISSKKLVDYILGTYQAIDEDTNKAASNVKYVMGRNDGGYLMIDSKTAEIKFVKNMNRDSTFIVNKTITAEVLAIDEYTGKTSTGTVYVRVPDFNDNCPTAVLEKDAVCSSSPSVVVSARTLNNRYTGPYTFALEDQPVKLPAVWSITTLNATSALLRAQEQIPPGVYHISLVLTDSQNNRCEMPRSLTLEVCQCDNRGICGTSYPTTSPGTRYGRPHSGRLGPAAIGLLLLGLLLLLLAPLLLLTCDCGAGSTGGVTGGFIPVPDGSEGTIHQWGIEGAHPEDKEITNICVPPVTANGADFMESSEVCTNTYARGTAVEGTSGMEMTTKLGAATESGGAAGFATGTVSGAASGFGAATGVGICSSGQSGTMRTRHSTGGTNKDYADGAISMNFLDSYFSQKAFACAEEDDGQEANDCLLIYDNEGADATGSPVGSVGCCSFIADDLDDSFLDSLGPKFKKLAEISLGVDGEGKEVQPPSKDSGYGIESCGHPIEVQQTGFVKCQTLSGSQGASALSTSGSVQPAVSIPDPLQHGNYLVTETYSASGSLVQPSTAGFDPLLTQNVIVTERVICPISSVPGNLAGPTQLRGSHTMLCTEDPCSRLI

Row | Structure (SMILES) | binding (percent of control)
1 | Cc1nnc(SCC(=O)Nn2cnnc2)s1 | 89.8% (active)
2 | O=C(O)c1ccc(NN=CC2=C(N3CCOCC3)/C(=C/c3ccccc3)CC2)cc1 | 109%
3 | O=C(CCN1CCCCC1)Nc1ccc(F)c(F)c1 | 94.7%
4 | O=C(Cn1nnc(-c2ccccc2)n1)NC(=O)NC1CCCC1 | 102%
5 | O=C(NCc1nnnn1-c1ccc(Cl)cc1)c1ccc([N+](=O)[O-])o1 | 98.8%
6 | Cc1ccc(S(=O)(=O)N2C[C@H]3n4c(=O)ccc(=O)n4C[C@H](OC(=O)NC4CCCC4)[C@@]3(O)C2)cc1 | 103%
7 | COCC1CCCCN1C(=O)c1cc(COc2ccc(C)c(C)c2)on1 (stereo not given) | 101%
8 | COc1ccc(NC(=O)CN(C)C(=O)c2cc(-c3ccc(C)o3)nc3ccccc23)cc1 | 96.9%
9 | COc1ccc(NC(=O)C2CCC(CNC(=O)[C@@H]3Cc4ccccc4CN3)CC2)cc1 (stereo not given in full) | 104%
10 | O=C(CC(=O)c1cccnc1)c1ccccc1 | 66.2% (active)
11 | COc1ccc(CCNC(=S)N2CCN(S(=O)(=O)c3ccc(F)cc3)CC2)cc1 | 63.3% (active)
12 | NS(=O)(=O)c1ccc(NC(=O)COC(=O)c2cc3ccccc3oc2=O)cc1 | 9.15% (active)
13 | COc1cccc(-c2nc(CS(=O)CC(=O)NCc3ccc(F)cc3)c(C)o2)c1 (stereo not given) | 93.3%
14 | CCOc1ccccc1Nc1ccc2nonc2c1[N+](=O)[O-] | 96.1%
15 | CN(C(=O)COC(=O)c1nc(Cl)ccc1Cl)C1CCS(=O)(=O)C1 (stereo not given) | 109%
16 | CC1(c2cccc(Br)c2)NC(=O)N(CC(=O)NCCC2=CCCCC2)C1=O (stereo not given) | 99.5%
17 | c1ccc(CNCc2ccc(CNCc3ccccc3)cc2)cc1 | 102%
18 | Nc1ccc2nc3c(=O)[nH]c(=S)[nH]c3nc2c1 | 19% (active)
19 | Cc1ccc(Cc2c(-c3ccccc3)nc3ccc(Cl)cn23)cc1 | 105%
20 | COc1ccc(-c2noc(CCC(=O)N3CCN(c4cccc(C)c4)CC3)n2)cc1 | 98.6%
21 | COc1ccc(-c2nc(CS(=O)CC(=O)NCc3ccccc3)c(C)o2)cc1OC (stereo not given) | 97.4%
22 | COc1ccc(S(=O)(=O)N2CCC(C(=O)NCCC(=O)NCCc3cccc(F)c3)CC2)cc1 | 99%
23 | O=C(c1cc(-c2ccc(Cl)cc2)on1)N1CCN(c2ccccc2)CC1 | 24.2% (active)
24 | Cc1ccc(NC(=O)Cn2sc3ccccc3c2=O)cc1 | 58.5% (active)
25 | Cc1nc(-c2ccc(Cl)cc2)sc1C(=O)CBr | 63.4% (active)

Row | Structure (SMILES) | binding (percent of control)
26 | COc1ccc(N(CC(=O)NCCSCc2cccc(Cl)c2)S(C)(=O)=O)cc1 | 104%
27 | O=C(O)c1cc2ccccc2c(=O)s1 | 53.2% (active)
28 | Cc1cnc(C(=O)OCC(=O)NCCCc2ccccc2)cn1 | 104%
29 | CCOC(=O)c1cnn2c(SC)ncnc12 | 105%
30 | COc1ncnc2c1ncn2CCCNCCN1CCOCC1 | 98%
31 | Clc1cccc(N=C2NN=C(c3ccc4c(c3)OCCO4)CS2)c1 | 97.3%
32 | C[C@@H]1CN([C@@H](C)CO)C(=O)c2cc(Br)cnc2O[C@H]1CN(C)Cc1ccc(-c2ccccc2)cc1 | 101%
33 | Cn1ncc([N+](=O)[O-])c1C(=O)Nc1cc(Cl)ccc1Cl | 102%
34 | CC(C)c1ccc(NC(=O)C2CCCN(S(=O)(=O)c3cccnc3)C2)cc1 (stereo not given) | -3.9% (active)
35 | Cc1ccc(CCNC(=O)CN2C(=O)CSc3ccc(S(=O)(=O)N4CCOCC4)cc32)cc1 | 100%
36 | COc1ccc(CCNC(=O)CN(c2ccccc2)S(=O)(=O)c2ccccc2)cc1 | 97.8%
37 | OCC1OC(n2cnc3c(N4CCCC4)ncnc32)C(O)C1O (stereo not given) | 102%
38 | COc1ccc(NC(=O)CCCOc2ccc(C(C)=O)cc2)cc1S(=O)(=O)N1CCCCC1 | 109%
39 | CCN(CC)C(=O)C1=C(C)N(Cc2ccccc2)C(=O)C(CC(=O)NC(c2ccccc2)c2ccccc2)C1 (stereo not given) | 107%
40 | CCC(Oc1ccccc1)C(=O)OCC(=O)Nc1c(C)nn(-c2ccccc2)c1C (stereo not given) | 106%
41 | CSc1ncccc1C(=O)N1CCCC(Nc2ccc(F)c(F)c2)C1 (stereo not given) | 104%
42 | COc1cc(C=NC2CCCCC2)ccc1O | 106%
43 | N#CCCN(C(=S)Nc1ccc(Cl)c(Cl)c1)C1CCCCC1 | 105%
44 | Cc1ccccc1OS(=O)(=O)c1cccc([N+](=O)[O-])c1 | 100%
45 | O=C(NCC(=O)N1CCCC(C(F)(F)F)C1)c1ccccc1F (stereo not given) | 98.7%
46 | Cc1cccc(-c2nc(Nc3ccc(O)cc3)c3ccccc3n2)c1 | 324%
47 | C[C@@H]1CN([C@H](C)CO)S(=O)(=O)c2ccc(C#CC3CCCCC3)cc2O[C@H]1CN(C)C(=O)Cc1ccncc1 | 123%
48 | NS(=O)(=O)c1ccc(NC(=O)COC(=O)CCc2c[nH]c3ccccc23)cc1 | 96.4%
49 | O=C(OCc1cn([C@H]2C[C@H](c3ccccc3)N(C(=O)c3cccs3)C[C@@H]2O)nn1)c1ccccc1 | 106%
50 | O=C(COc1ccc(S(=O)(=O)N2CCCC2)cc1[N+](=O)[O-])N1CCCCC1 | 92.6%

Row | Structure (SMILES) | binding (percent of control)
51 | COC(=O)c1ccccc1N=NNc1ccc([N+](=O)[O-])cc1 | 104%
52 | CCOC(=O)c1c(S(=O)(=O)Nc2cccc(Cl)c2)c(C)n(C)c1C | 52% (active)
53 | COc1ccccc1NC(=O)C(CC(=O)O)Cc1cc(C)cc(C)c1 (stereo not given) | 96.8%
54 | CC1CCN(S(=O)(=O)c2ccc(S(=O)(=O)NCc3cccnc3)cc2)CC1 | 94.4%
55 | CC1=C(C(=O)Nc2cccc(C(=O)NCC(C)c3ccccc3)c2)SCCO1 (stereo not given) | 106%
56 | Cc1cc(-c2ccc(S(=O)(=O)N3CCN(c4cccc(C(F)(F)F)c4)CC3)s2)on1 | 80%
57 | Cc1ccc(-c2ccc(CN3C(C)C(=O)N(Cc4cn(CCC5OCCCO5)nn4)CCS3(=O)=O)cc2)cc1 (stereo not given) | 104%
58 | Cc1cc(C)n(-c2ccc(C(=O)O)cc2[N+](=O)[O-])n1 | 102%
59 | CCN1CCCC1CNC(=O)c1ccc2c(c1)NC(=O)/C(=C\c1ccccc1F)S2 (stereo not given) | 94.9%
60 | CN1OC[C@@H]2CN(C(=O)c3ccc(-c4ccccc4)cc3)[C@H](c3ccc(-c4cccc(F)c4)cc3)C[C@@H]21 | 98.8%
61 | COCCn1c(SCC(=O)Nc2ccc(F)cc2F)nc2c(c1=O)SCC2 | 103%
62 | COc1cccc(/C=N\Nc2nncc(-c3ccccc3)n2)c1 | 90.1% (active)
63 | CCOc1ccc(CCNC(=O)COC(=O)c2ccc(C)c(S(=O)(=O)N3CCOCC3)c2)cc1OCC | 97.5%
64 | C=CCNC(=O)c1cc(-c2ccccc2O)on1 | 79.7% (active)
65 | O=C(N/N=C/c1cccnc1)c1cc2ccccc2cc1O | 97.3% (active)
66 | O=Nc1c(O)cc(O)c2ccccc12 | 104%
67 | COc1ccc(NC(=O)[C@H](NC(=O)[C@@H]2Cc3ccccc3CN2)c2ccccc2)cc1 | 103%
68 | Cc1nn(CC(=O)Nc2ccc(F)cc2)c(=O)c2ccccc12 | 105%
69 | Cc1ccc(/C=N/NC(=O)c2cc3ccccc3cc2O)o1 | 111%
70 | Cc1ccc2[nH]c3c(=O)n(Cc4ccccn4)cnc3c2c1 | 108%
71 | Cc1ccc(OCCNC(=O)CCNS(=O)(=O)c2ccc(Br)cc2)cc1 | 107%
72 | O=c1c2[nH]c3ccc(Cl)cc3c2ncn1Cc1ccccn1 | 51% (active)
73 | Cc1csc(SCC(=O)Nc2ccc(C)c(S(=O)(=O)N(C)C)c2)n1 | 100%
74 | CCOC(=O)c1c(CN2CCOCC2)n(-c2ccccc2)c2ccc(O)cc12 | 107%
75 | C=CC1=C(C(=O)O)N2C(=O)[C@@H](NC(=O)/C(=N/OCC(=O)O)c3csc(N)n3)[C@H]2SC1 | 68.8%

Row | Structure (SMILES) | binding (percent of control)
76 | CCOC(=O)c1cccc(NS(=O)(=O)c2c(C(=O)N3CCCCCC3)c(C)n(C)c2C)c1 | 99.4%
77 | Cc1cc2cc3n(c2nn1)N=C(Cl)CC3 | 104%
78 | CC(C)n1ncc2c(C(=O)N3CCN(Cc4cccs4)CC3)cc(C3CC3)nc21 | 101%
79 | CCCCCCn1c(=O)n2n(c1=O)C[C@]1(OC(=O)NCc3ccc(OC)c(OC)c3)CN(S(=O)(=O)c3ccc(C)cc3)C[C@]1(O)C2 | 108%
80 | CSc1ncc(Cl)c(C(=O)Nc2cc(C)ccc2C)n1 | 95%
81 | CC1(C)OC(=O)C2=C(CC(c3ccccc3)OC2CCc2ccccc2)O1 (stereo not given) | 109%
82 | COc1cc(/C=C2\SC(=S)N(Nc3ncc(C(F)(F)F)cc3Cl)C2=O)cc(OC)c1OC | 87.8% (active)
83 | O=c1[nH]c(-c2cccs2)nc2ccccc12 | 98.9%
84 | CN(C)C(CNC(=O)c1cccc(S(=O)(=O)N2CCc3ccccc3C2)c1)c1ccccc1 (stereo not given) | 97.5%
85 | CCOC(=O)c1c(NC(=S)SC)sc(C(=O)N2CCc3ccccc3C2)c1C | 100%
86 | Cc1nc(-c2ccc(Cl)cc2)sc1C(=O)NN | 110%
87 | CCOC(=O)CNc1nc(Cl)nc(Nc2ccccc2)n1 | 90.6%
88 | COC(=O)c1sccc1NC(=O)c1cc(OC)c(OC)c(OC)c1 | 81.8%
89 | CC(CNS(=O)(=O)c1ccc(Br)cc1)CN(C)C (stereo not given) | 102%
90 | CC(=O)c1c(C)n(-c2ccc(C)cc2)c2ccc(O)cc12 | 61.8% (active)
91 | c1ccc(Cn2nnc3c(NCC4CC4)ncnc32)cc1 | 101%
92 | CCOc1ccc(NC(=O)c2nc(SCC)ncc2Cl)cc1 | 62.8% (active)
93 | Cc1ccc(NC(=O)CN2CCc3ccccc3C2)cc1C | 120%
94 | Cc1ccc(S(=O)(=O)N2C[C@@H](C)[C@]3(C2)[C@H](O)[C@H](OC(=O)NCc2ccccc2)C[C@H]2C(=O)N(c4ccccc4)C(=O)[C@H]23)cc1 | 111%
95 | COc1ccc(-c2csc(Cc3nc(O)cs3)n2)cc1 | 8.21% (active)
96 | N#CCCN(C(=O)Nc1ccc(Cl)c(Cl)c1)C1CCCCC1 | 105%
97 | CCc1ccc(NC(=O)Cn2nnc(C(=O)NCc3ccc(OC)cc3)c2N)cc1 | 106%
98 | CCC(C(=O)N1CCOCC1)n1c(C(=O)OC)cc2occc21 (stereo not given) | 99.3%
99 | C=CCn1nc(C(=O)OCC)cc1-c1sc(NC(=O)c2ccccc2)nc1C | 102%
100 | Cc1cc2cc(CNC(=O)c3cccs3)ccc2[nH]1 | 80.6% (active)
